# Test results from PubChem BioAssay (Tox21).
# Results filed as inconclusive are left out. A call without a number means that no potency is given here. Some structures have more than one record in an assay (separate samples or runs), and their calls can disagree. Calls of active or inactive are those of the source. Unless noted, the call rests on the fitted dose curve; in most records, active means well fitted curve in the direction sought with a large enough effect in the repeat runs; inconclusive means weak or mixed curves; inactive means no such curve, though single readings can be large; an effect the other way counts as inactive or inconclusive.
# How the values were obtained:
# [1] = qHTS assay to identify small molecule antagonists of the thyroid receptor (TR) signaling pathway - cell viability counter screen (AID 743064); further: nearly all actives have a fitted effect of over 50% in size
# Summary of the method: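 CellTiter-Fluor readout, 30 min at 37 °C/5% CO2, following 23.5 h incubation of GH3.TRE-Luc cells with test compound and 1 nM T3 (final).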
# [2] = qHTS assay to identify small molecule antagonists of the thyroid receptor (TR) signaling pathway (AID 743065); further: series mostly up to about 70 µM; nearly all actives have a fitted effect of over 55% in size
# Summary of the method: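 GH3.TRE-Luc rat pituitary cells (two TREs driving luciferase) were dosed with compound, then stimulated with 1 nM T3 (final) for 23.5 h at 37 C. ONE-Glo luminescence was the read-out, with CellTiter-Fluor fluorescence as the cytotoxicity counter-screen.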
# [3] = system: thyroid hormone receptor (rat, GH3 cells); assay: qHTS assay to identify small molecule agonists of the thyroid receptor (TR) signaling pathway (AID 743066; calls by dose curve)
# [4] = target: Estrogen receptor (Homo sapiens) (UniProt P03372); assay: qHTS assay to identify small molecule antagonists of the estrogen receptor alpha (ER-alpha) signaling pathway (AID 743069; active means well fitted curve in the direction sought with a large enough effect in the signal ratio in the repeat runs, not every such curve was filed as active; the % refers to the signal ratio)
# Estrogen receptor (Homo sapiens), sequence (P03372 whole entry, looked up): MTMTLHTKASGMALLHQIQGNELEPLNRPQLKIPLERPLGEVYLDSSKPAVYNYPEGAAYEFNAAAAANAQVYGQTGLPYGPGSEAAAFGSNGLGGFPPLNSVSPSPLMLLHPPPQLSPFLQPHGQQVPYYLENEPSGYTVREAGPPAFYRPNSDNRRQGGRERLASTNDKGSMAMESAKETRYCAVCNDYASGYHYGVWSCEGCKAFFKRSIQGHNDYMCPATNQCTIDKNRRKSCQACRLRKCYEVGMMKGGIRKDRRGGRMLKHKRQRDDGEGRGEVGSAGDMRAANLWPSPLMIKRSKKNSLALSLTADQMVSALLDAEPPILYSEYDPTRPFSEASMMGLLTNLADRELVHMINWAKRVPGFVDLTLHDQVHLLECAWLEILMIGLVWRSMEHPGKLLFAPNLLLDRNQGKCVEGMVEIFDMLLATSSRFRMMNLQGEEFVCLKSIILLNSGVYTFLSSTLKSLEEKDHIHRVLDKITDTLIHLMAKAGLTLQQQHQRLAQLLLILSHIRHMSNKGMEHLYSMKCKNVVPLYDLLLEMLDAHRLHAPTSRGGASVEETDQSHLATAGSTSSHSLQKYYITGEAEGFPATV
# Summary of the method: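 Reporter cells (ER-alpha-bla, HEK293 background) are conditioned overnight in stripped-serum medium (2% charcoal-stripped FBS). Compound and 17beta-estradiol exposure runs 18 hr at 37C, 5% CO2.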
# [5] = qHTS assay to identify small molecule antagonists of the estrogen receptor alpha (ER-alpha) signaling pathway - cell viability counter screen (AID 743074; calls by dose curve;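 further: HEK293 cells carrying ER-alpha-UAS-bla reporter stimulated with 17beta-estradiol; nearly all actives have a fitted effect of over 45% in size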)
# [6] = target: Estrogen receptor (Homo sapiens) (UniProt P03372); assay: qHTS assay to identify small molecule agonists of the estrogen receptor alpha (ER-alpha) signaling pathway (AID 743075; calls by dose curve;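 further: HEK293 GripTite cells with ER-alpha and UAS-driven beta-lactamase reporter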)
# [7] = target: Estrogen receptor (Homo sapiens) (UniProt P03372); assay: qHTS assay to identify small molecule agonists of the estrogen receptor alpha (ER-alpha) signaling pathway using the BG1 cell line (AID 743079); further: nearly all actives have a fitted effect of over 20% in size
# [8] = qHTS assay to identify small molecule antagonists of the estrogen receptor alpha (ER-alpha) signaling pathway using the BG1 cell line (AID 743080; calls by dose curve; further: series mostly up to about 70 µM; nearly all actives have a fitted effect of over 25% in size)
# Summary of the method: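 Antagonist mode: compounds in DMSO were pinned onto BG1-Luc-4E2 cells alongside 17beta-estradiol agonist, incubated 21.5 h, and ERE-driven luciferase measured with ONE-Glo. Cytotoxicity was multiplexed using CellTiter-Fluor fluorescence.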
# [9] = qHTS assay to identify small molecule antagonists of the estrogen receptor alpha (ER-alpha) signaling pathway using the BG1 cell line - cell viability counter screen (AID 743081);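 further: compound given together with 17beta-estradiol as the ER stimulus; series mostly up to about 70 µM; nearly all actives have a fitted effect of over 45% in size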
# Aromatase (Homo sapiens) = Aromatase (Homo sapiens) (UniProt P11511); assay: qHTS assay to identify aromatase inhibitors (AID 743083); further: series mostly up to about 70 µM; nearly all actives have a fitted effect of over 55% in size
# Aromatase (Homo sapiens), sequence (P11511 whole entry, looked up): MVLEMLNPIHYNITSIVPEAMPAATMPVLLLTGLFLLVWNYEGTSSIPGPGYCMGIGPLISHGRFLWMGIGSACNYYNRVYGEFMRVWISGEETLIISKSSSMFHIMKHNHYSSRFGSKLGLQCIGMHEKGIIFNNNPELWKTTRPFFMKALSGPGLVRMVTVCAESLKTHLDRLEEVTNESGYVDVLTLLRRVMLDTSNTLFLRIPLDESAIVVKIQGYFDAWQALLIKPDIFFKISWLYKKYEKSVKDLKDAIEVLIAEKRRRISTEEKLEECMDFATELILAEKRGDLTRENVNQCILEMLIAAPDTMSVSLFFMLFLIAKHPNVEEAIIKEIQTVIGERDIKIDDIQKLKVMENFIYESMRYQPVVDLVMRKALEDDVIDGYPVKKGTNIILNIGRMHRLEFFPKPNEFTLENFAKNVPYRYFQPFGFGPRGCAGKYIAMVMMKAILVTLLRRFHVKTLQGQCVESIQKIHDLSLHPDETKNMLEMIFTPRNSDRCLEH
# [10] = qHTS assay to identify aromatase inhibitors - cell viability counter screen (AID 743084);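 further: cells stimulated with testosterone during compound exposure; nearly all actives have a fitted effect of over 55% in size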
# [11] = target: Aryl hydrocarbon receptor (Homo sapiens) (UniProt P35869); assay: qHTS assay to identify small molecule that activate the aryl hydrocarbon receptor (AhR) signaling pathway (AID 743085);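 further: HG2L7.5c1 human HepG2 liver cells with stably integrated DRE-driven firefly reporter; series mostly up to about 70 µM; nearly all actives have a fitted effect of over 15% in size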
# Aryl hydrocarbon receptor (Homo sapiens), sequence (P35869 whole entry, looked up): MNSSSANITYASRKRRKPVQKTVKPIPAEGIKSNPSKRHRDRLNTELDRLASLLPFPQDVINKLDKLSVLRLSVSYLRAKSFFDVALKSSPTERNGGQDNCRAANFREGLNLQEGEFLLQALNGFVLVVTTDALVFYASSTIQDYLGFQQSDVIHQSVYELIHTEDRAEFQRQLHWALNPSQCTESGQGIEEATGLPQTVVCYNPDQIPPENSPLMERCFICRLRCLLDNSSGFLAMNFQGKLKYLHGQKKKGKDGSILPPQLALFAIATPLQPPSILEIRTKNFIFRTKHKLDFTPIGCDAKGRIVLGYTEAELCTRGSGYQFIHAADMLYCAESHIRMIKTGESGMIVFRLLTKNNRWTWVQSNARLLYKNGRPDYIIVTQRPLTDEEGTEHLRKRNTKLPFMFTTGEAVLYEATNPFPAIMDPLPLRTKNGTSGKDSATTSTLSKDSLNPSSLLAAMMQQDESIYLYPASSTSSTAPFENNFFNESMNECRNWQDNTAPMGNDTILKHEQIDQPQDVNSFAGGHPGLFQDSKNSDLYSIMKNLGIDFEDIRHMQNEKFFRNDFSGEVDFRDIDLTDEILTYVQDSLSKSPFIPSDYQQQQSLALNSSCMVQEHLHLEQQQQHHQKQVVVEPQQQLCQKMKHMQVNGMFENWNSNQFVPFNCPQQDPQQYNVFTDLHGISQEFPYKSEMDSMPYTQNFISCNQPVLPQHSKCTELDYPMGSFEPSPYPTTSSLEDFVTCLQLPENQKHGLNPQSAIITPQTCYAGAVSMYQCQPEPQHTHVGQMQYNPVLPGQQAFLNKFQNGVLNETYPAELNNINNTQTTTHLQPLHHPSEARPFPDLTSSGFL
# Summary of the method: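 Stably transfected human liver carcinoma cells (HG2L7.5c1; 20 DRE-firefly luciferase) were incubated 5 h, dosed, and kept 24 h at 37C. Agonism was scored from increased luciferase luminescence.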
# [12] = qHTS assay to identify small molecule that activate the aryl hydrocarbon receptor (AhR) signaling pathway - cell viability counter screen (AID 743086);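 further: HepG2 liver cells carrying the AhR DRE luciferase reporter; series mostly up to about 70 µM; nearly all actives have a fitted effect of over 45% in size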
# Summary of the method: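 HepG2-AhR-luc (HG2L7.5c1) cells, 4000/well, treated 24 h at 37 C with compound; viability measured as CellTiter-Fluor fluorescence after 30 min in the same wells as the luciferase read.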
# [13] = target: Peroxisome proliferator-activated receptor gamma (Homo sapiens) (UniProt P37231); assay: qHTS assay to identify small molecule antagonists of the peroxisome proliferator-activated receptor gamma (PPARg) signaling pathway (AID 743191; calls by dose curve; further: series mostly up to about 63 µM; nearly all actives have a fitted effect of over 30% in size)
# Peroxisome proliferator-activated receptor gamma (Homo sapiens), sequence (P37231 whole entry, looked up): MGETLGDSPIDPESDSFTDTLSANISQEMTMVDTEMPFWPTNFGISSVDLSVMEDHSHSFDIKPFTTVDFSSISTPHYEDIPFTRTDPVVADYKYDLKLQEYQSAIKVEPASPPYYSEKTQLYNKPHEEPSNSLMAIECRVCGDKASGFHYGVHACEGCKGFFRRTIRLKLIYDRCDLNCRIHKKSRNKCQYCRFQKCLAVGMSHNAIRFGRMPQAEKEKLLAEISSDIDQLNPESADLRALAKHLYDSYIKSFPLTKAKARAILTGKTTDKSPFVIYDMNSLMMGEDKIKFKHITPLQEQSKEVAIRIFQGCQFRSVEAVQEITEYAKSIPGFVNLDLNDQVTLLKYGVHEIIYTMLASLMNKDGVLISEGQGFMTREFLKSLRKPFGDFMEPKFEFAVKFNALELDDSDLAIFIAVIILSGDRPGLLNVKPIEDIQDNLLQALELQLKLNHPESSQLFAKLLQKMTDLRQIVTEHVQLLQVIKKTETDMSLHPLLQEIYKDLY
# Summary of the method: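 GeneBLAzer PPARg UAS-bla HEK293H cells, 5 h post-plating, exposed to compounds 17 h at 37C. LiveBLAzer B/G FRET substrate added for 1 h at room temperature; beta-lactamase reporter read by fluorescence intensity.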
# [14] = qHTS assay to identify small molecule antagonists of the peroxisome proliferator-activated receptor gamma (PPARg) signaling pathway - cell viability counter screen (AID 743194); further: nearly all actives have a fitted effect of over 55% in size
# Summary of the method: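 Cytotoxicity counter screen in PPARg-bla HEK293H cells, same wells as reporter assay. Compounds plus 50 nM rosiglitazone (final) for 17 h at 37 C, then viability read by CellTiter-Glo luminescence.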
# [15] = qHTS assay for small molecule agonists of the antioxidant response element (ARE) signaling pathway (AID 743202; active means well fitted activation curve with a large enough effect in the signal ratio in the repeat runs, not every such curve was filed as active; the % refers to the signal ratio; further: potency means the concentration at half of the fitted maximal effect)
# Summary of the method: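 Agonist mode reporter screen: HepG2 cells with ARE-controlled beta-lactamase are incubated with test compounds for 16 h at 37 C, and beta-lactamase activity is measured as fluorescence of cleaved B/G FRET substrate.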
# [16] = qHTS assay for small molecule agonists of the antioxidant response element (ARE) signaling pathway - cell viability counter screen (AID 743203; calls by dose curve; further: nearly all actives have a fitted effect of over 55% in size)
# Summary of the method: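 Seeded at 2,000 cells/well, ARE-bla HepG2 cells were incubated 5 hrs before compound addition. After 16 hrs of treatment at 37C with 5% CO2, CellTiter-Glo reagent was added and luminescence read 30 min later.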
# [17] = qHTS assay for small molecule activators of the heat shock response signaling pathway - cell viability counter screen (AID 743209); further: nearly all actives have a fitted effect of over 50% in size
# Summary of the method: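 First, HSE-bla HeLa cells were seeded at 1500 cells/well and kept overnight at 37 C. Next, compounds were pinned in and incubated 5 h. After the FRET substrate step, CellTiter-Glo was added and luminescence read 30 min later.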
# [18] = qHTS assay for small molecule activators of the heat shock response signaling pathway (AID 743210; active means well fitted activation curve with a large enough effect in the signal ratio in the repeat runs, with a control signal flat, not every such curve was filed as active; the % refers to the signal ratio;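 further: HeLa cells with beta-lactamase reporter driven by heat shock elements; series mostly up to about 63 µM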)
# Summary of the method: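 Quantitative high-throughput format using an engineered HeLa line in which heat shock response elements drive beta-lactamase; after 5 h with compound, cells received a B/G FRET substrate and fluorescence was read.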
# [19] = target: Peroxisome proliferator-activated receptor gamma (Homo sapiens) (UniProt P37231); assay: qHTS assay to identify small molecule agonists of the peroxisome proliferator-activated receptor gamma (PPARg) signaling pathway (AID 743094; active means well fitted activation curve with a large enough effect in the signal ratio in the repeat runs, not every such curve was filed as active; the % refers to the signal ratio)
# Summary of the method: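 Quantitative HTS agonist mode: stable HEK293H line with UAS-beta-lactamase reporter under PPARg control, 17 h compound exposure at 37C, fluorescence after 1 h FRET substrate loading at room temperature.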
SMILES,Potency [1],Potency [2],outcome [3],Potency [4],outcome [5],Potency [6],Potency [7],outcome [8],Potency [9],Potency (Aromatase (Homo sapiens)),Potency [10],Potency [11],Potency [12],outcome [13],outcome [14],Potency [15],Potency [16],outcome [17],outcome [18],outcome [19]
CNC(=S)N(C)C,inactive,inactive,inactive,inactive,inactive,inactive,inactive,inactive,inactive,inactive,inactive,inactive,inactive,inactive,inactive,inactive,inactive,inactive,inactive,
CC1(C)CC(N)CC(C)(CN)C1 (stereo not drawn),inactive,inactive,inactive,inactive,inactive,inactive,inactive,inactive,inactive,inactive,inactive,,inactive,inactive,inactive,inactive,inactive,,inactive,inactive
O=C(OCC1CCC2OC2C1)C1CCC2OC2C1 (stereo not drawn),inactive,inactive,inactive,inactive,inactive,inactive,inactive,,inactive,inactive,inactive,inactive,inactive,inactive,inactive,,inactive,inactive,inactive,inactive
C=C(C)C(=O)OCC(C)C,inactive,inactive,inactive,inactive,inactive,inactive,inactive,inactive,inactive,inactive,inactive,inactive,inactive,inactive,inactive,inactive,inactive,,inactive,inactive
CCCCCCCC=O,inactive,inactive,inactive,inactive,inactive,inactive,inactive,,inactive,inactive,inactive,inactive,inactive,,inactive,inactive,inactive,,inactive,inactive
c1ccc2c(c1)Cc1ccccc1-2,inactive,inactive,inactive,inactive,inactive,inactive,inactive,,inactive,inactive,inactive,inactive,inactive,inactive,inactive,inactive,inactive,inactive,inactive,
NCCN1CCNCC1,inactive,inactive,inactive,inactive,,inactive,inactive,,inactive,inactive,inactive,inactive,inactive,inactive,inactive,inactive,inactive,,,inactive
C=CC[N+](C)(C)CC=C,inactive,inactive,inactive,,inactive,,,,inactive,inactive,inactive,inactive,inactive,inactive,inactive,inactive,inactive,,,inactive
CC(C)(Oc1ccc(CCNC(=O)c2ccc(Cl)cc2)cc1)C(=O)O,inactive,inactive,inactive,inactive,inactive,inactive,inactive,,inactive,inactive,inactive,inactive,inactive,inactive,inactive,,inactive,inactive,,
COC(=O)c1cccnc1,inactive,inactive,inactive,,inactive,,,,inactive,inactive,inactive,inactive,inactive,inactive,inactive,inactive,inactive,,inactive,inactive
O=[N+]([O-])c1ccc2nc[nH]c2c1,inactive,inactive,inactive,inactive,,inactive,inactive,inactive,inactive,inactive,inactive,,inactive,inactive,inactive,,inactive,inactive,inactive,inactive
O=C(O)CCCCCCCCC(=O)O,inactive,inactive,inactive,,inactive,,,,inactive,inactive,inactive,inactive,inactive,inactive,inactive,,inactive,inactive,inactive,inactive
O=C(O)c1ccc(S(=O)(=O)N(Cl)Cl)cc1,inactive,inactive,inactive,inactive,inactive,inactive,inactive,,inactive,inactive,inactive,inactive,inactive,inactive,inactive,27.5 µM (active) and inactive,inactive,inactive,,
Brc1ccc(Br)c(Br)c1,inactive,inactive,inactive,inactive,inactive,inactive,inactive,,inactive,inactive,inactive,inactive,inactive,inactive,inactive,,inactive,inactive,inactive,
CCOCCOCCOCCO,inactive,inactive,inactive,,inactive,,,,inactive,inactive,inactive,inactive,inactive,inactive,inactive,inactive,inactive,inactive,inactive,inactive
OCc1cccc(Oc2ccccc2)c1,inactive,inactive,inactive,,inactive,,,,inactive,inactive,inactive,inactive,inactive,,inactive,inactive,inactive,inactive,,inactive
OCc1ccccc1,inactive,inactive,inactive,inactive,inactive,inactive,inactive,,inactive,inactive,inactive,inactive,inactive,inactive,inactive,,inactive,inactive,inactive,
